Data: publication PMC7862700, “An all-to-all approach to the identification of sequence-specific readers for epigenetic DNA modifications on cytosine”

Assays:
Experiment in all cases: DAPPL (digital affinity profiling via proximity ligation, sequencing); 10 mM Tris-HCl pH 7.5, 50 mM NaCl, 1 mM DTT, 4% glycerol, room temperature, 30 min; GST-TFs on glutathione beads, 16-mer random dsDNA library, 0.1% formaldehyde crosslink after washing; high values mean tight binding
Settings in all cases: protein: recombinant; tags: N-terminal GST; dsDNA, one strand shown
FLI1 = target: T1, FLI1 (Homo sapiens, UniProt Q01543 1-452)
T1 sequence: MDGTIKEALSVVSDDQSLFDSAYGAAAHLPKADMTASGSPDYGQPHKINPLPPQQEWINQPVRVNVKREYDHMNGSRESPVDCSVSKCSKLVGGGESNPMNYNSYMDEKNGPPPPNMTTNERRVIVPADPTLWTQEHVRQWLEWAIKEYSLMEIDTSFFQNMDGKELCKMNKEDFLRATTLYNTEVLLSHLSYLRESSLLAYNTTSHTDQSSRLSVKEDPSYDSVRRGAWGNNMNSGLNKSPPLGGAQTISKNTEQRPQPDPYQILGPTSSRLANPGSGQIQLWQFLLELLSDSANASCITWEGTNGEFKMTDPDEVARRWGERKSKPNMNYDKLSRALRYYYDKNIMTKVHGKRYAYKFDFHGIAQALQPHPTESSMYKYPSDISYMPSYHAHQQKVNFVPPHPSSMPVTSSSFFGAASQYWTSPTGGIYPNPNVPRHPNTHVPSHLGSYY
Procedure, shortened: (§1)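 Beads coated with glutathione captured GST-fused human transcription factors that had been expressed in yeast, and the factors were then given DNA barcodes and pooled with a tag-only sample. The pools were incubated with 200 nmole of a random double-stranded 16-mer DNA library in Tris/NaCl/DTT/glycerol buffer for 30 min at room temperature, washed, crosslinked with 0.1% formaldehyde and proximity-ligated with BsaI/T4 ligase at 37 °C for 1 h. PCR amplification and Illumina NextSeq500 sequencing came last. Binding signal is each hexamer's read frequency for a factor divided by its frequency for the tag-only sample.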

ELK1 = target: T2, ELK1 (Homo sapiens, UniProt P19419 1-428)
T2 sequence: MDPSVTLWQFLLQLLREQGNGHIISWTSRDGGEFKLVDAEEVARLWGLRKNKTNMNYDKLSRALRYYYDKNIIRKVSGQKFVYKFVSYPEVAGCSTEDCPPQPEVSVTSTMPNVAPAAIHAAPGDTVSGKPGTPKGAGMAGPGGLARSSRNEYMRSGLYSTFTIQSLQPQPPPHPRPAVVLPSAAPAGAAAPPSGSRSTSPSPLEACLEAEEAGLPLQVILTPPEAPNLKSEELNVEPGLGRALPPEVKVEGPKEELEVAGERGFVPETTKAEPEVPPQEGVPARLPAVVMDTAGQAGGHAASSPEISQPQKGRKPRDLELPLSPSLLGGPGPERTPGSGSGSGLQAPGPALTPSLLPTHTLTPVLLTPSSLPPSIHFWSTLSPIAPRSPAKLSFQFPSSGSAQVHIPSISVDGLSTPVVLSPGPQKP
Procedure, shortened: as §1

GABPA = target: T3, GABPA (Homo sapiens, UniProt Q06546 1-454)
T3 sequence: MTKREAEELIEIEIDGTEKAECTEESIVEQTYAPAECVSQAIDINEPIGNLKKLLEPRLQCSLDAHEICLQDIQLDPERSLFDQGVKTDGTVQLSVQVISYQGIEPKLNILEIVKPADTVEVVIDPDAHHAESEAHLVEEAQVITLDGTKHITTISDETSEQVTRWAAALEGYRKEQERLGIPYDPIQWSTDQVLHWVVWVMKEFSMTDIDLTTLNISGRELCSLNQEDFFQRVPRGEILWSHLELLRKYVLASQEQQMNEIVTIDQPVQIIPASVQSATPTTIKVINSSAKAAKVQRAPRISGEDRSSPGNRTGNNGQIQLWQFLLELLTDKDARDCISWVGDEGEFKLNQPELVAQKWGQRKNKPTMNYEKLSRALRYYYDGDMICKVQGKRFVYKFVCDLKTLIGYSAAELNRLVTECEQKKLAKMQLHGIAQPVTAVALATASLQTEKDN
Procedure, shortened: as §1

ERG = target: T4, ERG (Homo sapiens, UniProt P11308 1-479)
T4 sequence: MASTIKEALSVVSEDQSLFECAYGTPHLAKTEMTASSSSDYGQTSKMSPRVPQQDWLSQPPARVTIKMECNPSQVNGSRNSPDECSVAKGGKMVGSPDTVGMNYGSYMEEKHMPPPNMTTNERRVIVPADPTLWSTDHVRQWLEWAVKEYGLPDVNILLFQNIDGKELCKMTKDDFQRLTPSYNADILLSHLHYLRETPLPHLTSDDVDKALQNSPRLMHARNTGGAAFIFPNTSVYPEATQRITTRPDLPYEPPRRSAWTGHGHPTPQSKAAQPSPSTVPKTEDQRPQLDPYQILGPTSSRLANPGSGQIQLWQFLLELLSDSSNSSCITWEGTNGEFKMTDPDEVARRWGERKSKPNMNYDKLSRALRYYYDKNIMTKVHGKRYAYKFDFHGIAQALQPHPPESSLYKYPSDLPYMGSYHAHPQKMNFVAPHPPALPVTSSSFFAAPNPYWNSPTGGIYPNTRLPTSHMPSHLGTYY
Procedure, shortened: as §1

ELF1 = ELF1 (Homo sapiens, UniProt P32519 1-619)
Procedure, shortened: as §1

EHF = target: T5, EHF (Homo sapiens, UniProt Q9NZC4 1-300)
T5 sequence: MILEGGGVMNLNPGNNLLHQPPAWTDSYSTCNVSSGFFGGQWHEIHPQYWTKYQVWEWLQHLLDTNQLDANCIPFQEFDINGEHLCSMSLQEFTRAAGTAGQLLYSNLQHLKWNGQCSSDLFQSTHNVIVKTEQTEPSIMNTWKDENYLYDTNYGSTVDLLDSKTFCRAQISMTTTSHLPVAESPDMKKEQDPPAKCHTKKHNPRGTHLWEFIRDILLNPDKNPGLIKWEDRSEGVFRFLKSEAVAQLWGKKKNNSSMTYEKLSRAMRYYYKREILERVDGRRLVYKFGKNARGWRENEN
Procedure, shortened: as §1

SPI1 = SPI1 (Homo sapiens, UniProt P17947 1-270)
Procedure, shortened: as §1

SPIB = SPIB (Homo sapiens, UniProt Q01892 1-262)
Procedure, shortened: as §1

ELK3 = target: T6, ELK3 (Homo sapiens, UniProt P41970 1-407)
T6 sequence: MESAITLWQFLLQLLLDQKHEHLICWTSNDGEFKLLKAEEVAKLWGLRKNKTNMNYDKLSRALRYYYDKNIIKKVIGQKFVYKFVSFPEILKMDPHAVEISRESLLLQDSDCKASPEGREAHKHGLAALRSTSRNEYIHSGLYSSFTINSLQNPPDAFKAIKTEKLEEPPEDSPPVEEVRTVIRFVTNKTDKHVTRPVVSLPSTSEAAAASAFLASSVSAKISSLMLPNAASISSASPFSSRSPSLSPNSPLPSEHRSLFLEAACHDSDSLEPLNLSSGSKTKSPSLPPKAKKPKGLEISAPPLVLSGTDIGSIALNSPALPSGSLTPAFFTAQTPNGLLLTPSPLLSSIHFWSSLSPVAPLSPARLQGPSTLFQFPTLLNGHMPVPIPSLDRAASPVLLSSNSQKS
Procedure, shortened: as §1

FEV = target: T7, FEV (Homo sapiens, UniProt Q99581 1-238)
T7 sequence: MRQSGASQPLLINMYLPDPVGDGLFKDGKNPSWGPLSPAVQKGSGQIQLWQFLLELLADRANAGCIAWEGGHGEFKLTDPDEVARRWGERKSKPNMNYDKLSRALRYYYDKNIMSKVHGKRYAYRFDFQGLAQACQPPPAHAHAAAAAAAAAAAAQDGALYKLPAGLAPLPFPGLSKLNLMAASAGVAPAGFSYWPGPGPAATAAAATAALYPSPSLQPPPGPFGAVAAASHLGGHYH
Procedure, shortened: as §1

ETV5 = ETV5 (Homo sapiens, UniProt P41161 1-510)
Procedure, shortened: as §1

SPIC = target: T8, SPIC (Homo sapiens, UniProt Q8N5J4 1-248)
T8 sequence: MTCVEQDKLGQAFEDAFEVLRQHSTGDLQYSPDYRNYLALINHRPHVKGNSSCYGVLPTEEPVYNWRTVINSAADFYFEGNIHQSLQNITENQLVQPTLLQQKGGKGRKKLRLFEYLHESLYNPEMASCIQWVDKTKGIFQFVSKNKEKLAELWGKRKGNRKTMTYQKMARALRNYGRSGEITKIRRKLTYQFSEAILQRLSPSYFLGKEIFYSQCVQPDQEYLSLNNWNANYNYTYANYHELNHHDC
Procedure, shortened: as §1

ELF4 = ELF4 (Homo sapiens, UniProt Q99607 1-663)
Procedure, shortened: as §1

ELK4 = target: T9, ELK4 (Homo sapiens, UniProt P28324-2 1-405)
T9 sequence: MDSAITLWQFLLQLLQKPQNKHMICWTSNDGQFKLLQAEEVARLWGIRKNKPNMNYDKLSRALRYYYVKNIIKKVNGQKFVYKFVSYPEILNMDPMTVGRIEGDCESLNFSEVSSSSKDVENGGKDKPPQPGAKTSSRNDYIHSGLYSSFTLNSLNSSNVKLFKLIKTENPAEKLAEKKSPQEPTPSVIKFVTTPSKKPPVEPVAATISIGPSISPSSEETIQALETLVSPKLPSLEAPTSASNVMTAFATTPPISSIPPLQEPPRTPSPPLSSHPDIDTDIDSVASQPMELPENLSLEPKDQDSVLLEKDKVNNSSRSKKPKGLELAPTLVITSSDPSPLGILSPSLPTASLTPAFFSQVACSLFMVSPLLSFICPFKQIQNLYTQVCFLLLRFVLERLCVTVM
Procedure, shortened: as §1

ETV2 = target: T10, ETV2 (Homo sapiens, UniProt O00321 1-342)
T10 sequence: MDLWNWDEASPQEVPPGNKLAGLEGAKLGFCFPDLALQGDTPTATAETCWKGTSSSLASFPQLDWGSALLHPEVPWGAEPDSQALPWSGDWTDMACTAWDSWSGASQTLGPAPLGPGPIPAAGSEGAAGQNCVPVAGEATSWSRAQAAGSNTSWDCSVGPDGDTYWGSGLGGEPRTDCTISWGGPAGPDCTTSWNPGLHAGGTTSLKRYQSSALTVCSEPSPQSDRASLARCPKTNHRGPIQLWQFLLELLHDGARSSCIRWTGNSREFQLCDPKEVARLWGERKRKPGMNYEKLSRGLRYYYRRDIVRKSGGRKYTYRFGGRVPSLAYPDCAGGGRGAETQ
Procedure, shortened: as §1

ELF3 = target: T11, ELF3 (Homo sapiens, UniProt P78545 1-371)
T11 sequence: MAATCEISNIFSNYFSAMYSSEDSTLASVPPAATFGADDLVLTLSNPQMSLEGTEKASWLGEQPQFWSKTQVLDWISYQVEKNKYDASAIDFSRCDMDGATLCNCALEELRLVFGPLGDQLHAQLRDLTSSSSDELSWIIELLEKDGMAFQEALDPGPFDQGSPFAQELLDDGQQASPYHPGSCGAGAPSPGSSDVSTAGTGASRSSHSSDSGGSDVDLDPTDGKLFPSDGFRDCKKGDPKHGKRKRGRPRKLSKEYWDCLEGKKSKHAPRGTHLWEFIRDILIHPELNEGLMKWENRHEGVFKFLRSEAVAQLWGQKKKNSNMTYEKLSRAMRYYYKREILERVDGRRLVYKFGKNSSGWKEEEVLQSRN
Procedure, shortened: as §1

ETV1 = ETV1 (Homo sapiens, UniProt P50549 1-477)
Procedure, shortened: as §1

Chain of ELF4 (Q99607 whole entry): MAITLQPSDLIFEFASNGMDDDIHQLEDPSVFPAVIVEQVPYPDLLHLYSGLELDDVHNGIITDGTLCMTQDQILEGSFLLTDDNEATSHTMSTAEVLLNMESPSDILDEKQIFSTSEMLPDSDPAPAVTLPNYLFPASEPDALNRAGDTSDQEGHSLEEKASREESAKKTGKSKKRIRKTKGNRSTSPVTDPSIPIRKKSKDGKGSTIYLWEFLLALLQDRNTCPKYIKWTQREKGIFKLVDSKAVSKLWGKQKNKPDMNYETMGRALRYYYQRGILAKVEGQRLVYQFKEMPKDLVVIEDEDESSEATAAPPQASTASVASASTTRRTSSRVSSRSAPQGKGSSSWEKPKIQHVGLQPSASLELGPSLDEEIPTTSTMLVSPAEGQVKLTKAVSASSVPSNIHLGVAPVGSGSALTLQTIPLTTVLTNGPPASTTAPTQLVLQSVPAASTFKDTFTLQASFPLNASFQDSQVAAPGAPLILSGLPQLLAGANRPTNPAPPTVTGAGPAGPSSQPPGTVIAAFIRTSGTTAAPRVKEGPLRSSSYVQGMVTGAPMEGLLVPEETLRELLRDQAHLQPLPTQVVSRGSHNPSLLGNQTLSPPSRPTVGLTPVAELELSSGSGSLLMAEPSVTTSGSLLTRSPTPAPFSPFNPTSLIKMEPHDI
Chain of ETV1 (P50549 whole entry): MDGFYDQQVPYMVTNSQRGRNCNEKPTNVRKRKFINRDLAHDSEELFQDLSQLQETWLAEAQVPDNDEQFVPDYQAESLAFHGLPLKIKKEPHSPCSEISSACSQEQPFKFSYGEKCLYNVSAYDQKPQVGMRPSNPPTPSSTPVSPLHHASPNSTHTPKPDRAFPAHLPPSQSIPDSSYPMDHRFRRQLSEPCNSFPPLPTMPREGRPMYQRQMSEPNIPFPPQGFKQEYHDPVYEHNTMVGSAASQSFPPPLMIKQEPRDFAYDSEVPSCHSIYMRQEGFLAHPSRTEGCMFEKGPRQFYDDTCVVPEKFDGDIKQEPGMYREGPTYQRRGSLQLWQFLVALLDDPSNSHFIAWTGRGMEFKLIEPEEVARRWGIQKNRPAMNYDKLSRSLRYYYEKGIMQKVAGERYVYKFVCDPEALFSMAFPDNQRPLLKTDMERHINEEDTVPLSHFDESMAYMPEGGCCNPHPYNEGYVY
Chain of ELF1 (P32519 whole entry): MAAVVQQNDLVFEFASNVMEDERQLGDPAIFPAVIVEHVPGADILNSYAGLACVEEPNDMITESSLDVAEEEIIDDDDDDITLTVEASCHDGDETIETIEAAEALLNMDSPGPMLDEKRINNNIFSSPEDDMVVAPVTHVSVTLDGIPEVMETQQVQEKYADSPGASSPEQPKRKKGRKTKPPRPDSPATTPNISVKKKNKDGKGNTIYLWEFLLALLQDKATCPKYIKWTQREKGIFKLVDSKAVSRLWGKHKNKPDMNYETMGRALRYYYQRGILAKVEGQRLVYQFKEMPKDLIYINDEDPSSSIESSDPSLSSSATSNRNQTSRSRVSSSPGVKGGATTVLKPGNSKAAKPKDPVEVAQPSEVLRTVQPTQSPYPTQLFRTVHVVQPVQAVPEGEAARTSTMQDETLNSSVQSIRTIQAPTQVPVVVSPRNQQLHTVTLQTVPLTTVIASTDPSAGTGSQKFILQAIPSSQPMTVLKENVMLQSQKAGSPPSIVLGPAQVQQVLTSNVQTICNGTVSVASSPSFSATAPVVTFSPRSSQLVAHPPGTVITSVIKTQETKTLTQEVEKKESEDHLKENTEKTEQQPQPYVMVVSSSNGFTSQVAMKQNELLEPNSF
Chain of SPIB (Q01892 whole entry): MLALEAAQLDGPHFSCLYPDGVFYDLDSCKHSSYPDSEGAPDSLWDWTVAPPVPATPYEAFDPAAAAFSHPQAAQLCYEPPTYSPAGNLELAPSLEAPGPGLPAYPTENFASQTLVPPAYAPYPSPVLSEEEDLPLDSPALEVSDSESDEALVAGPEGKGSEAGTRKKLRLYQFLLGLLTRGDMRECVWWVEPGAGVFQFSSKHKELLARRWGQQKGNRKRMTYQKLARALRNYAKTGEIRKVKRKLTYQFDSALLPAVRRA
Chain of ETV5 (P41161 whole entry): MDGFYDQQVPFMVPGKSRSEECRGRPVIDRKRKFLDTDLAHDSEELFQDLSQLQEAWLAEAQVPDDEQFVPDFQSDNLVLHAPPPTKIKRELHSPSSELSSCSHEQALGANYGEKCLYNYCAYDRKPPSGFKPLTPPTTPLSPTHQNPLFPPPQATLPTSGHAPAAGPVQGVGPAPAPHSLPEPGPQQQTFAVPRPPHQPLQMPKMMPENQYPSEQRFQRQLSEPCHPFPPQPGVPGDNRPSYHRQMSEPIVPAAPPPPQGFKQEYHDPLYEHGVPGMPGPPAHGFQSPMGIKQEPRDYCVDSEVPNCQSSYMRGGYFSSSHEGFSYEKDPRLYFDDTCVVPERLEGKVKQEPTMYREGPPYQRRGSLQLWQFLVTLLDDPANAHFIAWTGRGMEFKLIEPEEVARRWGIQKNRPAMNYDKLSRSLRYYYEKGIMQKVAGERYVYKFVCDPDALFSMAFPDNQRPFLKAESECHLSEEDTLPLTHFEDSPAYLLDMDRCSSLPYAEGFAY

| Sequence | binding signal (FLI1) | binding signal (ELK1) | binding signal (GABPA) | binding signal (ERG) | binding signal (ELF1) | binding signal (EHF) | binding signal (SPI1) | binding signal (SPIB) | binding signal (ELK3) | binding signal (FEV) | binding signal (ETV5) | binding signal (SPIC) | binding signal (ELF4) | binding signal (ELK4) | binding signal (ETV2) | binding signal (ELF3) | binding signal (ETV1) |
| --- | --- | --- | --- | --- | --- | --- | --- | --- | --- | --- | --- | --- | --- | --- | --- | --- | --- |
| AAGTGG | 1.09 fold enrichment (6-mer frequency, TF over GST control) | 1.19 fold enrichment (6-mer frequency, TF over GST control) | 1.22 fold enrichment (6-mer frequency, TF over GST control) | 1.16 fold enrichment (6-mer frequency, TF over GST control) | 1.17 fold enrichment (6-mer frequency, TF over GST control) | 1.24 fold enrichment (6-mer frequency, TF over GST control) | 1.5 fold enrichment (6-mer frequency, TF over GST control) | 1.26 fold enrichment (6-mer frequency, TF over GST control) | 1.33 fold enrichment (6-mer frequency, TF over GST control) | 1.23 fold enrichment (6-mer frequency, TF over GST control) | 1.17 fold enrichment (6-mer frequency, TF over GST control) | 1.43 fold enrichment (6-mer frequency, TF over GST control) | 1.12 fold enrichment (6-mer frequency, TF over GST control) | 1.13 fold enrichment (6-mer frequency, TF over GST control) | 1.02 fold enrichment (6-mer frequency, TF over GST control) | 1.19 fold enrichment (6-mer frequency, TF over GST control) | 1.2 fold enrichment (6-mer frequency, TF over GST control) |
| GACTAC | 1.17 fold enrichment (6-mer frequency, TF over GST control) | 1.19 fold enrichment (6-mer frequency, TF over GST control) | 1.15 fold enrichment (6-mer frequency, TF over GST control) | 1.07 fold enrichment (6-mer frequency, TF over GST control) | 1.15 fold enrichment (6-mer frequency, TF over GST control) | 1.12 fold enrichment (6-mer frequency, TF over GST control) | 1.12 fold enrichment (6-mer frequency, TF over GST control) | 1.19 fold enrichment (6-mer frequency, TF over GST control) | 1.1 fold enrichment (6-mer frequency, TF over GST control) | 1.08 fold enrichment (6-mer frequency, TF over GST control) | 1.15 fold enrichment (6-mer frequency, TF over GST control) | 1.13 fold enrichment (6-mer frequency, TF over GST control) | 1.11 fold enrichment (6-mer frequency, TF over GST control) | 1.18 fold enrichment (6-mer frequency, TF over GST control) | 1.22 fold enrichment (6-mer frequency, TF over GST control) | 1.2 fold enrichment (6-mer frequency, TF over GST control) | 1.17 fold enrichment (6-mer frequency, TF over GST control) |
